Screening results as filed in PubChem BioAssay.
Pf growth 96h = P. falciparum growth inhibition at 96 hours. P. falciparum luciferase reporter growth, 96 h. Potency, µM (titrated, usually from 28.7 µM), most hits filed as inhibitors. 6.9% of 320,000 active. AID 504834; active = well fitted inhibition curve with a large enough effect; inconclusive = small, poorly fitted or top-dose-only effect, or another doubt; inactive = no such curve, though single readings can be large or run the other way
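96 h incubation, 37 C, 5% CO2, of luciferase-reporter P. falciparum-infected RBCs (2% hematocrit, 0.05% parasitemia final) with test compounds; endpoint luminescence.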
SARS PLpro yeast = SARS-CoV PLP inhibition in yeast; 0.19% of 330,000 active; S. cerevisiae expressing SARS-CoV PLpro, growth rescue; Potency, µM (series often up to 32.9 µM), usual class: activators; AID 485353; note: nearly all actives have a fitted effect of over 55% in size
Shiga inhibitor = inhibitors of Shiga toxin in Vero cells. Vero cells, Shiga toxin protein synthesis inhibition reporter. inhibition, % at 38.7 µM. 9.2% of 290,000 active; in the data active = inhibition mostly above about 28%, no sharp cut-off; inactive = mostly below about 43%
Pf growth 48h = P. falciparum growth inhibition at 48 hours (one generation) | P. falciparum luciferase growth in erythrocytes, 48 h | 5.9% of 310,000 active | Potency, µM (highest dose often 28.7 µM), most hits filed as inhibitors; active = well fitted inhibition curve with a large enough effect; inconclusive = small, poorly fitted or top-dose-only effect, or another doubt; inactive = no such curve, though single readings can be large or run the other way
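First compound was added to culture medium, then infected red cells at 0.1% parasitemia and 2% hematocrit (final). After incubation at 37 C under 5% CO2, luciferase detection reagent was dispensed and light output recorded.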
NS1 inh = influenza NS1 inhibition; Potency, µM (doses to about 46.1 µM); 0.4% of 270,000 active; note: actives are rising curves; nearly all actives have a fitted effect of over 50% in size
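Growth recovery, yeast-based: influenza A NS1 expressed in S. cerevisiae causes slow growth, and suppressors are detected by OD600. The parent strain without NS1 is used as positive control.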
Cycloheximide cs = affects cycloheximide protein synthesis inhibition readout, counter-screen. cell reporter, cycloheximide protein synthesis inhibition counterscreen. max response, %. 12% of 300,000 active. AID 2314; in the data active = max response mostly above about 13%, no sharp cut-off; inactive = mostly below about 14%; note: read at 38.3 µM for the half of the compounds with a filed dose
Large screens that a line does not name were inactive. Shown are actives, neighbours in structure and some others; about 21% of the full set was active somewhere. Unless noted, calls come from the whole dose curve.

CC(C)(C)NC(=O)Nc1ccc2nccnc2c1	Shiga inhibitor 88, Cycloheximide cs 29
COC(=O)c1c(C)[nH]c(C=O)c1-c1ccccc1	Shiga inhibitor 62, Cycloheximide cs 30
COc1cc(-c2nnc(COC(=O)c3cc(C)nc4ccc(C)cc34)o2)cc(OC)c1OC	Pf growth 96h 15µM (no result: Pf growth 48h)
Nc1ncnc(Sc2ccccc2)c1[N+](=O)[O-]	Pf growth 96h 9.3µM, Pf growth 48h 15µM
O=C(OCc1ccccc1)/C(=C/c1cccc([N+](=O)[O-])c1)NC(=O)c1ccco1	Pf growth 96h inconclusive
CC(C)c1cc(C(=O)N2CCCC(N3CCN(c4ccccc4F)CC3)C2)nc(N)n1 (stereo not given)	Pf growth 96h inconclusive, Pf growth 48h inconclusive
CCOc1ccccc1N1CCN(CC(=O)NCCc2ccc(S(N)(=O)=O)cc2)CC1	Pf growth 48h inconclusive (no result: NS1 inh)
CCCCC(=O)Nc1ncc([N+](=O)[O-])s1	Shiga inhibitor 54, Cycloheximide cs 17
N/C(=N\OC(=O)CCC1CCCCC1)c1ccc([N+](=O)[O-])cc1	none
[O-]/[N+](=C\c1ccncc1)c1ccc(Br)cc1	Cycloheximide cs 17
Cc1c(Cl)cccc1NC(=O)C1Cc2ccccc2CN1C(=O)c1ccccc1 (stereo not given)	Pf growth 96h 9.3µM, SARS PLpro yeast inconclusive
COc1ccc(-c2csc3ncn(-c4cccc(C)c4)c(=O)c23)cc1OC	Pf growth 48h inconclusive
CCc1ccc(NC(=O)c2sc3nc4n(c(=O)c3c2C)CCC4)cc1	Pf growth 96h inconclusive, Shiga inhibitor 36, Cycloheximide cs 29
O=C(NCc1ccco1)c1ccccc1-c1nc(-c2ccc(F)cc2)no1	none
CCCc1nnc(NC(=O)NCCN2C(=O)C3C4C=CC(C4)C3C2=O)s1 (stereo not given)	none
Cc1ccc(-n2c(=O)c3sccc3n(CC(=O)NC3CCCCC3)c2=O)cc1	Shiga inhibitor 112 (no result: NS1 inh)
NS(=O)(=O)c1cc(C(=O)N2CCNC(=O)C2)ccc1Cl	none
COC(=O)c1ccc(NC(=O)COc2ccc3c(c2)OCO3)cc1	Pf growth 96h inconclusive, Pf growth 48h inconclusive, Cycloheximide cs 20
O=S(=O)(O)c1ccc(N=Nc2ccccc2)cc1	none
O=C(COC(=O)c1c[nH]c(=O)[nH]c1=O)NCc1ccccc1	none (no result: Pf growth 96h)
CCc1ccccc1NC(=O)c1ccc(S(=O)(=O)N2CCCC2)cc1	none
CCc1cc(C(=O)O)c(NC(=O)/C=C/c2ccc(OC)c(OC)c2)s1	Pf growth 96h inconclusive, Pf growth 48h inconclusive
O=C(Nc1ccncc1)c1ccc(Cl)c(S(=O)(=O)N2CCc3ccccc32)c1	Pf growth 96h 3.7µM, Pf growth 48h 3.3µM (no result: Shiga inhibitor, NS1 inh, Cycloheximide cs)
CN(C)S(=O)(=O)c1ccc(-c2ccccc2)cc1	Pf growth 96h inconclusive
CCCOCCOC(=O)C1=C(C)NC(=O)NC1c1cc(Cl)c(O)c(OC)c1 (stereo not given)	none
CC(=O)N1CCCc2cc(S(=O)(=O)N3CCN(c4ccccn4)CC3)ccc21	Pf growth 96h inconclusive
CCS(=O)(=O)N1CCC(C(=O)NCc2cccs2)CC1	Pf growth 96h 7.4µM
CC1=NN(c2ccccc2)C(=O)/C1=C/C=C/c1ccc(N(C)C)cc1	Pf growth 96h inconclusive, Pf growth 48h inconclusive (no result: NS1 inh)
C1=C(CCNc2ncnc3c2[nH]c2ccccc23)CCCC1	Pf growth 96h 0.26µM, Shiga inhibitor 116, Pf growth 48h inconclusive, Cycloheximide cs 26
CN(CC(=O)Nc1ccc(F)c(F)c1F)C(=O)c1ccc(-n2cncn2)c([N+](=O)[O-])c1	none (no result: Shiga inhibitor, NS1 inh, Cycloheximide cs)
CC(OC(=O)c1cc2c(s1)CCCCC2)C(=O)NC(N)=O (stereo not given)	Cycloheximide cs 23
COc1ccc(CCNS(=O)(=O)c2csc(C(N)=O)c2)cc1OC	none
O=C(COC(=O)c1ccccc1Cl)NCc1ccco1	none (no result: Pf growth 96h, Shiga inhibitor, Pf growth 48h, NS1 inh, Cycloheximide cs)
O=C(Cn1ccc2ccccc2c1=O)NCCC(=O)Nc1cccc(Cl)c1	none
Oc1ccc(/C=N\Nc2cc(N3CCOCC3)nc(N3CCOCC3)n2)c(O)c1	Pf growth 96h inconclusive, Pf growth 48h inconclusive
Cc1ccc(N(CC(=O)Nc2ccccc2C(=O)NCc2ccco2)S(=O)(=O)c2ccccc2)cc1C	Pf growth 48h 10.4µM, NS1 inh inconclusive (no result: Pf growth 96h)
Cc1nnc(SCCn2c(N3CCC(Cc4ccccc4)CC3)nc3c2c(=O)[nH]c(=O)n3C)s1	Pf growth 96h 9.3µM, Pf growth 48h inconclusive
CCOC(=O)N1CCN(C(=O)CNC(=O)c2nn(-c3ccc(OC)cc3)c(=O)c3ccccc23)CC1	Cycloheximide cs 18
O=C(CNC(=O)c1cccs1)OCC(=O)c1ccc([N+](=O)[O-])cc1	none
NS(=O)(=O)c1ccc(CCNC(=O)c2ccc3nc4ccc(Cl)cc4c(=O)n3c2)cc1	Pf growth 48h 12µM (no result: NS1 inh)
